Only some compounds are listed: those with a hit (about 5.4% of all), similar ones and a draw of the others.
CtBP-E1A blk – inhibitors of CtBP/E1A interaction | AlphaScreen GST-E1A/His-CtBP binding, 1536-well; active compounds read low | activity change, % (test concentration not listed) | hit rate 0.49% among 340,000; in the data active = activity change below about -65%; inconclusive = mostly about -30% to -63%; also: % is scaled to controls: 0 for no effect and ±100 for the full control effect
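AlphaScreen with 125 nM GST-E1A and 125 nM His-CtBP (5X stocks) in Tris pH 8.0, 300 mM NaCl, BSA, Tween 20, TCEP. Compounds preincubated 2 h at 37 deg C, then glutathione donor/nickel acceptor beads added for 1 h at 37 deg C in dark.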
RORgamma inh – inhibitors of mouse ROR gamma transcriptional activity; P51450; Drosophila S2 Gal4-RORgamma UAS-luciferase reporter, 20 h; Potency, µM (top dose mostly 53.6 µM), inactives show at the top dose activity change, negative = inhibition, usual class: inhibitors; hit rate 5.4% among 310,000; AID 2551; also: potency is read from the fitted curve at half-maximal effect; % is scaled to controls: 0 for no effect and ±100 for the full control effect; nearly all actives have a fitted effect of over 60% in size
Target sequence (P51450 whole entry, looked up, the tested form may be a part): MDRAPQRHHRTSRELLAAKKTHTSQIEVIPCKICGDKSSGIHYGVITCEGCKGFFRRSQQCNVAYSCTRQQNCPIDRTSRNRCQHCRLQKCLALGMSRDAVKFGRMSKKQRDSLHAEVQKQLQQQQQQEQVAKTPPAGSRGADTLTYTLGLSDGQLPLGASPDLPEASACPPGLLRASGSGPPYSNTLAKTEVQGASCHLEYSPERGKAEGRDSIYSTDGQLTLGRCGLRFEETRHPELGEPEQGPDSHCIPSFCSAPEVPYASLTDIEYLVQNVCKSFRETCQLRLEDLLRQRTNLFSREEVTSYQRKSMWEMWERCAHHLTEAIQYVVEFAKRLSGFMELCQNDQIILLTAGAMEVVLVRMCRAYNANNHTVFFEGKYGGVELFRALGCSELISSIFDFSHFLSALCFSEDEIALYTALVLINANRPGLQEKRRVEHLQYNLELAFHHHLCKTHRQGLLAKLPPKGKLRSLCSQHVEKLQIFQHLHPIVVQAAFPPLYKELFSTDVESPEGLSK
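In this cell-based reporter format, copper sulfate (700 uM final) drives Gal4–ROR gamma fusion expression from a metallothionein promoter in Drosophila Schneider cells; compounds preincubated 1 hr, reporter read after 20 hr at ambient temperature.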
Six1-Eya2 inh – Six1/Eya2 interaction inhibition; Q15475+O00167; AlphaScreen GST-Six1/His-Eya2 binding, biochemical; active compounds read low; activity change, % (concentration not given with the values); hit rate 0.56% among 360,000; AID 651725; in the data active = activity change below about -65%; inconclusive = mostly about -30% to -63%; also: % is scaled to controls: 0 for no effect and ±100 for the full control effect
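GST-Six1 + His-Eya2 (5X stock: 250/500 nM); Tris pH 8.0, 300 mM NaCl, 0.05% BSA, 0.02% Tween 20; GSH donor/Ni acceptor beads; 1 h 37 °C dark; AlphaScreen readout.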
Gal4-VP16 FLuc – counter-screen for ROR gamma inhibitors: Gal4-VP16 reporter. Drosophila S2 Gal4-VP16 UAS-luciferase, luminescence, 20 h. Potency, µM (series often up to 53.6 µM), inactives show top-dose activity, negative = inhibition, hits mostly inhibitors. hit rate 3.5% among 310,000. AID 2546;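 also: Gal4-VP16 expression switched on by copper sulfate through the metallothionein promoter; potency is read from the fitted curve at half-maximal effect; % is scaled to controls: 0 for no effect and ±100 for the full control effect; nearly all actives have a fitted effect of over 50% in size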
p53 reactivator – re-activators of mutant p53 | H1299 p53-A138V BP100-luciferase reporter, luminescence, 24 h | Potency, µM (titrated, usually from 92.2 µM), for inactives: top-dose activity change, positive = activation, actives largely listed as activators | hit rate 0.063% among 320,000; also: potency is read from the fitted curve at half-maximal effect; % of control where 0% means no effect; nearly all actives have a fitted effect of over 45% in size
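H1299 (p53-null), stable ts p53-A138V + BP100-Luc; 1000 cells/well, Opti-MEM/10% FBS; cpd 4 pt, 1:5; 24 h, 37 deg C, 5% CO2; detection reagent 10 min RT; luminescence.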
Numbers without * were called inactive; u = inconclusive; x = no result shown; ! = not confirmed by another sample. Unless noted, calls follow the shape of the dose curve; as a rule, active = well fitted curve in the direction sought with a large enough effect; inconclusive = small, poorly fitted or top-dose-only effect, or another doubt; inactive = no such curve, though single readings can be large; an effect the other way counts as inactive or inconclusive.

SMILES	CtBP-E1A blk	RORgamma inh	Six1-Eya2 inh	Gal4-VP16 FLuc	p53 reactivator
Cc1nc2c(ccc3nc(NC(=O)C(c4ccccc4)c4ccccc4)sc32)s1	22	u	8	5µM*	4%
Cc1ccc(C2CC2c2n[nH]c(=S)n2-c2ccc(C)cc2)cc1 (configuration not stated)	-4	3.2µM*	-5	5.6µM*	2%
CCCCn1c(SCC(=O)Nc2ccc(OC)cc2)nc2ccc(N3CCOCC3)cc2c1=O	-7	u	-1	10µM*	18%
O=C(c1ccc2c(=O)n(C3CCCC3)c(=S)[nH]c2c1)N1CCc2ccccc21	11	1µM*	-3	3.2µM*	9%
Cc1ccc(C(=O)N/N=C\C=C\c2ccccc2[N+](=O)[O-])cn1	-22	21%	-2	u	9%
CN(C)/C=N/C(=S)Nc1ccc(F)cc1	-1	11µM*	0	u	x
COc1ccc(C(=O)OCC(=O)NC(=O)NC(C)C)cc1OC	-11	12%	7	-1%	-1%
Cc1oc(-c2ccccc2F)nc1CS(=O)(=O)CC(=O)NC1CCCC(C)C1C (configuration not stated)	x	17%	-8	1%	-6%
O=C(N/N=C/c1cn(Cc2ccccc2)c2ccccc12)c1ccncc1	-15	2.8µM*	3	u	-2%
O=C(NCc1cccnc1)/C(=C/c1ccc(-c2ccc(Cl)cc2)o1)S(=O)(=O)c1ccccc1	-2	u	-2	20µM*	-11%
CC1(CC(=O)N/N=C/c2cc([N+](=O)[O-])c(O)cc2O)OCCO1	x	5.6µM*	-89*	u	-5%
C/C(CC(=O)NC1CCCC1)=N\NC(=O)C1CCCCC1	0	16µM*	-2	-3%	3%
COc1ccc(CNC(=S)Nc2ccc3nc(N4CCOCC4)cc(C)c3c2)cc1	-17	10µM*	-9	-93%	3%
Cc1ccc(C(=O)NC(=S)N(C)C2CCCCC2)cc1	0	2.2µM*	-1	3.2µM*	17%
CCc1cccc(NC(=O)Cn2cc(C=O)c3ccccc32)c1	x	u	5	2%	0%
CC1=NN(c2ccc(Cl)cc2)C(=O)C1	6	-2%	-9	u	6%
C/C(=N\NC(=O)c1csc(C)c1C)c1ccco1	-3	u	-2	-23%	7.9µM*
CSc1cccc(NC(=O)CN2C(=O)c3ccccc3S2(=O)=O)c1	1	-27%	1	13µM*	-1%
C[C@@]1(C(NC(=O)Cc2ccc(C(F)(F)F)cc2)c2ccc(-c3ccccc3)cc2)C[C@H]1C1CCCCC1 (some centres not stated)	x	0%	x	0%	x
CCOC(=O)N1CCN(/[N+]([O-])=N/Oc2ccc([N+](=O)[O-])cc2[N+](=O)[O-])CC1	x	8.9µM*	x	7.1µM*!	x
O=C(N/N=C/C=C\c1ccccc1[N+](=O)[O-])c1ccncc1	12	10µM*	-6	u	16%
O=C(CC[C@H]1O[C@@H](n2ccc(=O)[nH]c2=O)[C@H](O)[C@@H]1O)NCC1CCCO1 (some centres not stated)	4	x	0	x	x
O=[N+]([O-])c1cccc(NC(=S)Nc2nc(-c3ccc(Cl)cc3Cl)cs2)c1	x	2µM*	x	3.2µM*	2%
Cc1ccc2ccc3ccc(C)nc3c2n1	-3	0.25µM*	-3	0.56µM*	13%
O=C(Nc1ccc(N2CCOCC2)cc1)c1cnccn1	4	5µM*	-4	7.9µM*	-7%
SMILES	CtBP-E1A blk	RORgamma inh	Six1-Eya2 inh	Gal4-VP16 FLuc	p53 reactivator
C/C(=N\NC(=O)c1ccccc1)c1nc2ccccc2n1C	13	1.6µM*	0	3.2µM*	11%
CC[C@H](C)[C@H]1CNC(=S)N1CC1CCN(CC)CC1	5	x	0	x	x
c1cncc(-c2cn(C[C@H]3CC[C@@H]([C@@H]4CC[C@H](Cn5cc(-c6cccnc6)nn5)O4)O3)nn2)c1	4	-1%	-6	-1%	x
Cc1ccc(NC(=O)c2ccc(OC(=O)COc3ccc(Cl)cc3C)cc2)cc1	-8	-5%	-1	-5%	u
COc1cc2c3nnc(-c4ccc(F)cc4)c-3cn(Cc3ccc(F)cc3)c2cc1OC	-3	u	1	5%	u
CCOC(=O)c1cnc(-n2nc(C)cc2C)nc1Nc1ccc(OC)cc1	2	1.6µM*	6	2.5µM*	6%
NNc1nc(-c2ccccc2)c2cc(Br)ccc2n1	-2	2.5µM*	-4	-14%	-6%
COc1ccc(NC(=O)NNC(=O)C(C)Oc2ccc(C(C)C)cc2)c(OC)c1 (configuration not stated)	1	20µM*	9	u	2%
CC(=O)N(CN1C(=O)c2ccccc2C1=O)c1cccc(C)c1	-2	-19%	11	2%	1%
O=C(Nc1ccc(Br)cn1)c1ccc(Br)s1	10	17%	12	u	u
CCN(CC)CCOC(=O)c1ccc(NC(=O)CCCN2C(=O)S/C(=C/c3ccc(OC)cc3)C2=S)cc1	-27	1µM*	-20	1.6µM*	-13%
O=C(CNC(=O)C1COc2ccccc2O1)Nc1ccc(F)c(F)c1 (configuration not stated)	5	x	0	x	-4%
COc1ccc(CN=C2NN=C(c3cccc(OC)c3)CS2)cc1	-23	4%	-13	-23%	16%
CCN(CC)C(=O)Cn1cc(S(=O)(=O)Cc2cccc([N+](=O)[O-])c2)c2ccccc21	3	-26%	1	4%	-3%
O=C(CCCN1C(=O)/C(=C/c2ccccc2Cl)SC1=S)NNC(=O)c1ccc(Cl)cc1	10	u	19	u	-15%
CCCCCCc1cc2cc(C(=O)NCc3ccccc3)c(=N)oc2cc1O	6	u	6	u	19%
Cn1c(-c2c(N)n(CCCc3ccccc3)c3nc4ccccc4nc23)nc2ccccc21	37	0.79µM*	25	2.8µM*	2%
O=C(CNc1cccc2ccccc12)N/N=C/c1ccc[nH]1	-6	5µM*	-16	14µM*	0%
NC(=S)NN=C(c1ccccc1)c1ccccc1	-4	7.1µM*	-22	u	-1%
Cc1nc(N2CCOCC2)c2nc(-c3ccccc3)n(CCN3CCCCC3)c2n1	x	-12%	x	2%	x
CCOC(=O)CNC(=O)c1sc(NC(=O)c2cccc(F)c2)nc1C	-1	-2%	1	0%	4%
CS(=O)(=O)Nc1ccc(-c2cc(/C=C3\SC(N)=NC3=O)c[nH]c2=O)cc1	u	7%	-20	0%	x
CC1(C)CCC(C)(C)NC(=S)N1	7	8.9µM*	4	u	0%
COc1cccc(-c2c(C(=O)N/N=C(\C)c3ccc(Cl)s3)nnn2-c2nonc2N)c1	-12	-2%	0	10µM*	-4%
CC(C)OC(=O)CC1C(=O)NCCN1C(=S)NC(=O)c1cccs1 (configuration not stated)	-7	2.5µM*	7	11µM*	3%
C=CCN(CC=C)CCOc1ccc(OC(C)C)cc1	1	15%	-1	12%	-4%
CCCCC1S/C(=N/N=C/c2ccco2)NC1=O (configuration not stated)	0	0.45µM*	13	2µM*	9%

Screens from PubChem.
